Measurements reported in PubChem BioAssay (NCI).
Compounds without any hit were thinned out: in the full panel of roughly 83,000, 20% have a hit.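 A percent growth of 40 corresponds to 60% growth inhibition; 0 means no net growth; -100 means all cells died. Active threshold: below 10.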 A number with no mark means an inactive call. Active and inactive are the calls of the source.

The molecules below were run on U251 CNS (assay: NCI-60 one-dose screen, 48 h (100 = growth as untreated, 0 = no growth, -100 = all killed)). Settings: 10 µM unless noted.
Protocol: Growth inhibition of the U251 human tumor cell line is measured as a screen for anti-cancer activity. Cells are grown in 96 well plates and exposed to the test compound for 48 hours. Compounds are tested at a single concentration, which is 10^-5 M for most compounds. The reported endpoint is percent growth (GI% or GIPRCNT), where numbers from 0 - 100% represent growth inhibition, and numbers from -100% - 0 represent cell death. For example, a value of 40 represents 60% growth inhibition. A value of 0 means no net growth occurred over the course of the experiment. A value of -40 indicates 40% of cells at the beginning of the experiment died by the end of the experiment. A value of -100 means all cells are dead at the end of the experiment.
NCI-60 Human Tumor Cell Lines Screen was performed using the standard one-dose NCI protocol, which is described in more detail at https://dtp.cancer.gov/discovery_development/nci-60/default.htm.
Compounds with GIPRCNT values below 10 were considered active. Activity score was based on GIPRCNT using the following formula: […]
Score is 0 for GIPRCNT values of 100 or above, 50 for GIPRCNT values of 0, and 100 for GIPRCNT values of -100.

SMILES | growth
O=C(CNC(=O)c1cccc2ccccc12)Nc1ccccc1Oc1cccc(O)c1 | 14.3% [5 µM]
C[C@@H]1C[C@@H]([C@@H](CC2CC(=O)NC(=O)C2)OC(=O)CC(=O)c2ccccc2)C(=O)[C@@H](C)C1 | 14.7%
COc1cc(/C=C/C(=O)CC(=O)/C=C/c2ccc(OC(=O)CCNC34CC5CC(CC(C5)C3)C4)c(OC)c2)ccc1OC(=O)CCNC12CC3CC(CC(C3)C1)C2 | 22.2%
COc1ccc(-c2nnc3c4[nH]cnc4ncn23)c(OC)c1 | 41.1%
COc1cc(/C=C/c2cc(/C=C/c3ccc(O)c(OC)c3)n(C(=O)Cc3ccccc3)n2)ccc1O | -2.58% (active)
COc1cc(/C=C/C(=O)c2c(C)n([O-])c3ccccc3[n+]2=O)cc(OC)c1OC | 47.7%
COc1ccc2c(c1)CC/C(=C\c1ccc(OCC(=O)Nc3nc4ccccc4s3)cc1)C2=O | 81.4%
COc1cnc2c(c1)C(=O)c1c-2n(CCCN2CCOCC2)c(=O)c2cc(F)ccc12 | -27.7% (active)
CSc1nc(N)c2c(n1)N(C)C=NS2(=O)=O | 103%
O=C(/C=C/c1c(-c2ccccc2)[nH]c2ccccc12)S(=O)(=O)c1ccccc1 | 76.5%
CCCCCN1C(=O)CCC1=O | 99%
Cc1ccc(S(=O)(=O)N2CCN(C(=O)CSc3nc4ccc(C)cc4[nH]3)CC2)cc1 | 106%
O=C1c2cccc3c([N+](=O)[O-])ccc(c23)C(=O)N1CCCCl | -97.4% [100 µM] (active)
CC(C)N(Cc1ccccc1)c1c(Cl)ssc1=O | 102%
O=c1oc2c(cc1-c1ccc([N+](=O)[O-])cc1)C(O)Oc1ccccc1-2 (stereo not given) | 97.6%
COc1ccc(C2CC(c3ccc(Nc4ccnc5cc(Cl)ccc45)cc3)=NN2C(C)=O)cc1 (stereo not given) | 62.8%
Nc1ncnc2c1CN(Cc1ccccc1)CC2 | 101%
Cc1cc(C)c2c(N)c3cccc(C)c3nc2n1 | 17.4%
Oc1c(Cl)cc(Cl)c(Cl)c1Cc1c(O)c(Cl)cc(Cl)c1Cl | 15%
O=c1sc2ncnc3ncn1c32 | 87.4%

SMILES | growth
CC(=O)Nc1ccc(C(=O)COc2cccc(/C=C3\CCc4ccccc4C3=O)c2)cc1 | 83.4%
C#C[C@]1(O)CCC2C3CCc4cc(O)ccc4C3CC[C@@]21C (stereo not given in full) | 32.2%
O=C(NC1CCS(=O)(=O)C1)c1ccc(C(=O)c2ccccc2)cc1 (stereo not given) | 90.1%
Cc1sc2nc3c4ccccc4c(NCCCN(C)C)nn3c(=O)c2c1C | 55.8%
Cc1cc(-c2ccccc2)cc(C)n1 | 103%
CC1CN(CC(O)c2ccc(Br)cc2)CCO1 (stereo not given) | 95.8%
O=C(NC1CCCCC1)c1ccc(Nc2ncnc3c2cnn3-c2ccccc2)cc1 | 40.2%
O=C(Nc1ccc(Cl)cc1)Nc1nc2ccc(OC(F)(F)F)cc2o1 | 83.1%
Cc1ccc(OCC(=O)Nc2ccc(Oc3ccccc3)cc2)c([N+](=O)[O-])n1 | 85%
c1ccc2c(-c3nc4ccccc4[nH]3)cccc2c1 | 12.5%
C/C(=C\CCc1ccoc1)CC/C=C(\C)CCCC1COC(=O)C1 (stereo not given) | 95.6%
C[N+]1(C)C2CC[C@@H]1CC(OC(=O)C(O)c1ccccc1)C2 (stereo not given in full) | 98.5%
N#Cc1ccc(-c2csc(Nc3ccc4nc5n(c(=O)c4c3)CCC5)n2)cc1 | 96%
Cc1ccc2c(c1)C(=O)/C(=C\Nc1ccc(C(N)=O)cc1)C(O)O2 (stereo not given) | 85.6%
COc1ccc2c(c1)sc1nc(-c3ccc(N(C)C)cc3)cn12 | 98.3%
Nc1nc(Nc2ccccc2SSc2ccccc2Nc2nc(N)nc(C(Cl)(Cl)Cl)n2)nc(C(Cl)(Cl)Cl)n1 | 32.1%
Fc1ccccc1C1c2ccccc2-c2nccn21 (stereo not given) | 98.8%
CC(=O)N1N=C(c2ccc(Nc3ccnc4cc(Cl)ccc34)cc2)CC1c1ccc(Cl)cc1 (stereo not given) | 57.9%
O=C(NCCCl)NCCN1c2nc3ccccc3cc2Sc2cc3ccccc3nc21 | 34.8%
CC(=O)Nc1cc2c3c(cccc3c1)-c1ccccc1-2 | 75.3%
